In PubChem BioAssay (Tox21):
Inconclusive results are not listed. Calls of active or inactive are those of the source. Unless noted, calls come from the whole dose curve.

Key:
[1] = Nuclear factor erythroid 2-related factor 2/antioxidant responsive element (Nrf2/ARE) small molecule agonists: luciferase reporter gene qHTS assay in human keratinocytes (AID 1919969); note: nearly all actives have a fitted effect of over 35% in size
[2] = molecular target: Gonadotropin-releasing hormone receptor (Homo sapiens) (UniProt P30968); assay: Human gonadotropin-releasing hormone receptor (GnRHR) small molecule agonists, calcium flux assay in GnRHR-HEK293 cells (AID 1920063); note: nearly all actives have a fitted effect of over 35% in size
Procedure, shortened: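 Intracellular calcium rise is the read-out: engineered human GnRHR HEK293 cells, dye-loaded, are exposed to DMSO-dissolved compounds and fluorescence at Ex/Em 480/540 is tracked for 3 min.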

[3] = molecular target: KiSS-1 receptor (Homo sapiens) (UniProt Q969F8); assay: Human kisspeptin (KISS1R) small molecule agonists, calcium flux assay in KISS1R-HEK293 cells (AID 1920064; active = well fitted activation curve with a large enough effect in the repeat runs)
Procedure, shortened: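 Concentration-response testing used 15 concentrations in triplicate on human KISS1R-expressing HEK293 cells. Calcium-dependent fluorescence (Ex/Em 480/540) was followed kinetically for 3 min after compound transfer.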

[4] = G protein-coupled receptor (GPCR) small molecule agonists, calcium flux assay: HEK293 wild type cell line counter screen (AID 1920065)
Procedure, shortened: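 Fluorescence intensity signals activation. After overnight (18 h) culture and a 1 h calcium dye load at 37 C, compounds are added by pin tool and the plate read at 480/540 nm for 3 min in 1 s steps.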

[5] = p53 small molecule agonists, cell-based qHTS assay with human liver microsomes: qHTS cell viability counter screen (AID 1963579); note: nearly all actives have a fitted effect of over 45% in size
Procedure, shortened: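 Metabolically activated exposure: compounds, human liver microsomes and NADPH (0.5 mg/mL final apiece) were added to p53RE-bla cells seeded 5 h earlier, left 16 h at 37 C, and then assessed for viability by CellTiter-Glo luminescence.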

[6] = p53 small molecule agonists, cell-based qHTS assay with rat liver microsomes: qHTS cell viability counter screen (AID 1963580); note: nearly all actives have a fitted effect of over 45% in size
Procedure, shortened: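 Cytotoxicity counter screen: intracellular ATP measured by CellTiter-Glo luminescence in the same wells as the beta-lactamase reporter read, on HCT-116 p53RE-bla cells exposed 16 h at 37 C to compounds with rat liver microsomes and NADPH, each 0.5 mg/mL final.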

[7] = molecular target: Muscarinic acetylcholine receptor M1 (Homo sapiens) (UniProt P11229); assay: Cholinergic receptor muscarinic 1 (CHRM1) small molecule antagonists, cell-based qHTS assay (AID 1963588); note: nearly all actives have a fitted effect of over 40% in size
Procedure, shortened: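 Compounds were tested at 15 concentrations in three independent runs. Dye-loaded CHRM1-CHO cells were exposed 5 min at room temperature before stimulation by acetylcholine added at 50nM. Intracellular calcium was read kinetically on FDSS for 3 min.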

[8] = molecular target: Muscarinic acetylcholine receptor M1 (Homo sapiens) (UniProt P11229); assay: Cholinergic receptor muscarinic 1 (CHRM1) small molecule agonists, cell-based qHTS assay (AID 1963589); note: nearly all actives have a fitted effect of over 35% in size
Procedure, shortened: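 Fluorescent calcium dye reports M1 activation in stably transfected CHO cells. Compounds, 15 concentrations, added after 1 h dye loading at 37 C; kinetic reading at 1 sec intervals.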

[9] = cAMP Responsive Elements (CRE) small molecule agonists, cell-based qHTS assay (AID 1963590)
Procedure, shortened: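 Compound exposure lasted 3 h at 37 C/5% CO2 in CRE-bla HEK 293T cells grown in assay medium with 10% dialyzed FBS and 25 mM HEPES. Reporter signal came from LiveBLAzer B/G FRET substrate, 2 h, room temperature.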

[10] = cAMP Responsive Elements (CRE) small molecule antagonists, cell-based qHTS assay (AID 1963591; active = well fitted inhibition curve with a large enough effect in the signal ratio in the repeat runs, not every such curve was filed as active; the % refers to the signal ratio)
Procedure, shortened: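 Stimulation used NKH477 at a final 0.25 uM for 3 h in compound-treated CRE-bla HEK293T cells, seeded 18 h beforehand. Reporter activity was measured with LiveBLAzer B/G FRET substrate after 2 h at room temperature.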

[11] = molecular target: Beta-2 adrenergic receptor (Homo sapiens) (UniProt P07550); assay: Adrenergic beta2 receptor (ADRB2) small molecule antagonists, cell-based qHTS assay (AID 1963592); note: series mostly up to about 92 µM; nearly all actives have a fitted effect of over 50% in size
Procedure, shortened: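 Assay format: CHO-ADRB2 cells, 18-20hr seeding at 37C/5% CO2, then compound plus 1nM isoproterenol agonist mix for 0.5hr RT. Homogeneous time-resolved fluorescence cAMP detection after 1hr, expressed as 665/615 nm ratio.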

[12] = molecular target: D(2) dopamine receptor (Homo sapiens) (UniProt P14416); assay: Dopamine D2 receptor (DRD2) small molecule agonists, cell-based qHTS assay (AID 1963594); note: nearly all actives have a fitted effect of over 35% in size
Procedure, shortened: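 HEK293 cells stably expressing human DRD2, pre-treated with PDE inhibitor Ro20-1724 (0.1 mM final) and compound 10 min at room temperature, then stimulated with NKH477 (200nM […]) for 30 min. cAMP read by HTRF (665/620 nm).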

[13] = molecular target: D(2) dopamine receptor (Homo sapiens) (UniProt P14416); assay: Dopamine D2 receptor (DRD2) small molecule antagonists, cell-based qHTS assay (AID 1963595; active = well fitted inhibition curve with a large enough effect in the signal ratio in the repeat runs, with a control signal flat; the % refers to the signal ratio)
Procedure, shortened: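 Antagonist mode in DRD2-HEK293 cells: after compound addition with 0.1 mM Ro20-1724, cells received quinpirole (12 nM) and NKH477 (200 nM) for 30 min at room temperature; HTRF cAMP read after 1 h detection.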

[14] = p53 small molecule agonists, cell-based qHTS assay with human liver microsomes (AID 1963577);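 note: p53 response element beta-lactamase reporter cells with liver microsomes plus NADPH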
Procedure, shortened: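 In this qHTS, p53 response-element beta-lactamase cells receive test compound together with a microsome/NADPH activating system (0.5 mg/mL final each) and are incubated 16 h at 37 C before LiveBLAzer fluorescence detection.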

[15] = p53 small molecule agonists, cell-based qHTS assay with rat liver microsomes (AID 1963578)
Procedure, shortened: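 Agonist mode in p53RE-bla reporter cells, with compounds co-incubated 16 h at 37 C alongside 0.5 mg/mL rat liver microsomes and 0.5 mg/mL NADPH (final), followed by a 2 h LiveBLAzer detection step.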

[16] = p53 small molecule agonists, cell-based qHTS assay: qHTS cell viability counter screen (AID 1963581); note: nearly all actives have a fitted effect of over 45% in size
Procedure, shortened: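 Luminescence from CellTiter-Glo, reflecting ATP content, serves as the cytotoxicity measure; it is taken after the 2 h reporter substrate step in HCT-116 p53RE-bla cells dosed for 16 h at 37 C.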

[17] = p53 small molecule agonists, cell-based qHTS assay (AID 1963582; active = well fitted activation curve with a large enough effect in the signal ratio in the repeat runs, not every such curve was filed as active; the % refers to the signal ratio)
Procedure, shortened: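 After plating, p53RE-bla cells sat 5 h in the incubator; compounds or DMSO vehicle were pinned in; a 16 h incubation at 37 C followed; FRET substrate was added and, 2 h later at RT, fluorescence was measured.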

[18] = molecular target: 5-hydroxytryptamine receptor 2A (Homo sapiens) (UniProt P28223); assay: 5-hydroxytryptamine receptor 2A (HTR2A) small molecule antagonists, cell-based qHTS assay (AID 1963586); note: nearly all actives have a fitted effect of over 45% in size
Procedure, shortened: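 CHO cells stably expressing human HTR2A were plated for 18 h at 37 C, then loaded with calcium dye for 1 h. Compounds were preincubated 5 min at room temperature before DOI (4 nM solution) was added. Kinetic fluorescence was read for 3 min.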

[19] = molecular target: 5-hydroxytryptamine receptor 2A (Homo sapiens) (UniProt P28223); assay: 5-hydroxytryptamine receptor 2A (HTR2A) small molecule agonists, cell-based qHTS assay (AID 1963587); note: nearly all actives have a fitted effect of over 30% in size
Procedure, shortened: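 CHO cells stably expressing human HTR2A, plated 18 h, loaded with calcium dye 1 h at 37 C. Agonist mode: compounds added and intracellular calcium fluorescence recorded kinetically for 2 min at 1 sec intervals.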

[20] = molecular target: Beta-2 adrenergic receptor (Homo sapiens) (UniProt P07550); assay: Adrenergic beta2 receptor (ADRB2) small molecule agonists, cell-based qHTS assay (AID 1963593);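 note: CHO cells stably overexpressing human ADRB2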
Procedure, shortened: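 CHO cells stably over-expressing ADRB2 were plated overnight at 37C, then dosed with compounds plus a stimulation mix containing 100uM IBMX and 25uM Ro-20-1724 for 0.5hr at room temperature. cAMP was measured by HTRF competition, 1hr.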
% is set by controls: 0 for no effect and ±100 for the full control effect.

Sequence of Gonadotropin-releasing hormone receptor (Homo sapiens) (P30968 whole entry, looked up): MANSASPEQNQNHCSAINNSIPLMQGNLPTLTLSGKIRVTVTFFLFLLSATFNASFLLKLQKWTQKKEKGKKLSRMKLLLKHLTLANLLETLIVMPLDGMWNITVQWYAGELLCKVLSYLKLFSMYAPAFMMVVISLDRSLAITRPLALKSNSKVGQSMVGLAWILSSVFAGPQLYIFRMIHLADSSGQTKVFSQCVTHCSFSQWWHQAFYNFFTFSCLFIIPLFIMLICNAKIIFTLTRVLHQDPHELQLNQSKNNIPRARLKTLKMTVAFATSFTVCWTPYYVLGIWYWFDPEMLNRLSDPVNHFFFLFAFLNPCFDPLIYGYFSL
Sequence of KiSS-1 receptor (Homo sapiens) (Q969F8 whole entry, looked up): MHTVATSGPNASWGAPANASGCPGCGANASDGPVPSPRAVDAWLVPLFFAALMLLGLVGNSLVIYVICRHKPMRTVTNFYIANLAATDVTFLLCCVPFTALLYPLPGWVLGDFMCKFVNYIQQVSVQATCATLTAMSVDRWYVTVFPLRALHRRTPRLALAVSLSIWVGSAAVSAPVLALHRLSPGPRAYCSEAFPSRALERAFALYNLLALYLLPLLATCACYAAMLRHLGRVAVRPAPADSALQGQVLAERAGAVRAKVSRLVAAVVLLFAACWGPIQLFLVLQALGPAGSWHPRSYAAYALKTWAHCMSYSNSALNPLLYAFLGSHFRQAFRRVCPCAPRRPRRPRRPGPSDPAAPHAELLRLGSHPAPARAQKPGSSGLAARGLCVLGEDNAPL
Sequence of D(2) dopamine receptor (Homo sapiens) (P14416 whole entry, looked up): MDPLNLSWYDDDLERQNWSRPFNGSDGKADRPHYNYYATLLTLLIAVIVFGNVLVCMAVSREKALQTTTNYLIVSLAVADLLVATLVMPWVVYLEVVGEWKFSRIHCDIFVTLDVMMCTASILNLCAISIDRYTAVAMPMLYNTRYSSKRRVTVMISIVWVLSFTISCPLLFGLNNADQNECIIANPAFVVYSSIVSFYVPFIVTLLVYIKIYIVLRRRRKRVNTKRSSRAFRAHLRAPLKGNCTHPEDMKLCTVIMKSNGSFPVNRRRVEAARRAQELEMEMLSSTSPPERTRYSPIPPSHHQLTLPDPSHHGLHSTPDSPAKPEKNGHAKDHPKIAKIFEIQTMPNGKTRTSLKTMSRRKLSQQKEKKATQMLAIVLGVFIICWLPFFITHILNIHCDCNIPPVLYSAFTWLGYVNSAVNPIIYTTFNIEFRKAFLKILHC
Sequence of 5-hydroxytryptamine receptor 2A (Homo sapiens) (P28223 whole entry, looked up): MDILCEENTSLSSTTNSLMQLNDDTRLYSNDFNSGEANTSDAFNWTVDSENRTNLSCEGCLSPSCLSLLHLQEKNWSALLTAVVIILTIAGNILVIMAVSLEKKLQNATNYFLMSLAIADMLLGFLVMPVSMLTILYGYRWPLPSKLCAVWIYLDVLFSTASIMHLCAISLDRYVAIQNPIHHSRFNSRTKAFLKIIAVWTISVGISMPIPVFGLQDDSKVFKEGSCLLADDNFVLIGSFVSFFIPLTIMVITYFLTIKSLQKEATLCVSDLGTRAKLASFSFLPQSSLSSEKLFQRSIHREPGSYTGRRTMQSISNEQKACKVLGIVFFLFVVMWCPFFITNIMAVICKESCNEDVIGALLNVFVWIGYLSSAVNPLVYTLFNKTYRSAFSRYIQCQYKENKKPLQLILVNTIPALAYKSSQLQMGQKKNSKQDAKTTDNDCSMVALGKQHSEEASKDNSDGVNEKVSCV
Sequence of Muscarinic acetylcholine receptor M1 (Homo sapiens) (P11229 whole entry, looked up): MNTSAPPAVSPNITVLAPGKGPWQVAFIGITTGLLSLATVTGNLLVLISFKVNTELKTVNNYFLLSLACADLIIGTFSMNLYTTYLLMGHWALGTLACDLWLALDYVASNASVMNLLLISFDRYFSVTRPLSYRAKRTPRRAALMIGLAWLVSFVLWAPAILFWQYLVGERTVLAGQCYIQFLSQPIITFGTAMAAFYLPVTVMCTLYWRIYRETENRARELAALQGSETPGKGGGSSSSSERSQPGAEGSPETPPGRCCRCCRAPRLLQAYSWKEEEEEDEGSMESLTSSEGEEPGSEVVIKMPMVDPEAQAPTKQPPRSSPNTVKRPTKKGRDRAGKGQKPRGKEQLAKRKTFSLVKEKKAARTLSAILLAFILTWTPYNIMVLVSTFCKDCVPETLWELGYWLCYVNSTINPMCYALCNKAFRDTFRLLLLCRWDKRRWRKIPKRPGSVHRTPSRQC
Sequence of Beta-2 adrenergic receptor (Homo sapiens) (P07550 whole entry, looked up): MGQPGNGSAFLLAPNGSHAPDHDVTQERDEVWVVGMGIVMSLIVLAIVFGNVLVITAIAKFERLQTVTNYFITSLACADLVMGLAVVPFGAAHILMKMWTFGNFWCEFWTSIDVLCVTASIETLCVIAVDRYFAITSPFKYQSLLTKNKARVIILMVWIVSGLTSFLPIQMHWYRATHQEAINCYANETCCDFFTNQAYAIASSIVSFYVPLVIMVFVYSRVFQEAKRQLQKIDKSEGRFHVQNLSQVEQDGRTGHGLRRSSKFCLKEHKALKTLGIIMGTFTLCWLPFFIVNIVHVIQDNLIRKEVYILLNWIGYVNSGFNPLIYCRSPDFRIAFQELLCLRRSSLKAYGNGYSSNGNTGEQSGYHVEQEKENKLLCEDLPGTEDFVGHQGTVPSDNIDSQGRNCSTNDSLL

C=C[C@H]1CN2CC[C@H]1C[C@H]2[C@H](O)c1ccnc2ccc(OC)cc12
inactive: Potency [1] | Potency [2] | Potency [3] | Potency [4] | Potency [5] | Potency [6] | Potency [7] | Potency [8] | Potency [9] | Potency [10] | Potency [11] | Potency [12] | Potency [13]

O=c1oc2c(O)c(O)cc3c(=O)oc4c(O)c(O)cc1c4c23
inactive: activity, positive = activation [1] -10.8% [at 19 µM] | activity change [2] 0.294% [at 11.8 µM, hits give high values] | activation [4] 0.163% [at 11.8 µM] | activation [14] -4.17% [at 13.5 µM] | activation [15] -5.41% [at 13.6 µM] | activity change, negative = cytotoxicity [5] 3.06% [at 13.5 µM] | activity change, negative = cytotoxicity [6] -3.76% [at 13.5 µM] | activity change, negative = cytotoxicity [16] -7.94% [at 13.5 µM] | activation [17] -1.21% [at 13.5 µM] | activity, negative = inhibition [18] -5.93% [at 12.7 µM] | activation [19] 2.19% [at 15.9 µM] | activity, negative = inhibition [7] 14.7% [at 12.6 µM] | activation [8] 0.409% [at 15.8 µM] | activation [9] -1.26% [at 19 µM] | activity change, negative = inhibition [11] -0.63% [at 19 µM] | activation [20] -28.3% [at 19 µM] | activity change, negative = inhibition [13] 0.195% [at 18.9 µM]

COC(=O)OC
inactive: Potency [2] | Potency [3] | Potency [4] | Potency [14] | Potency [15] | Potency [5] | Potency [6] | Potency [16] | Potency [17] | Potency [18] | Potency [19] | Potency [7] | Potency [8] | Potency [9] | Potency [10] | Potency [11] | Potency [12] | Potency [13]

CN(C)N=Nc1ccccc1
inactive: Potency [1] | Potency [3] | Potency [4] | Potency [14] | Potency [15] | Potency [6] | Potency [16] | Potency [17] | Potency [18] | Potency [19] | Potency [7] | Potency [8] | Potency [9] | Potency [10] | Potency [11] | Potency [20] | Potency [12] | Potency [13]

N=C(N=C(N)N)N1CCOCC1
inactive: Potency [1] | Potency [2] | Potency [4] | Potency [15] | Potency [5] | Potency [6] | Potency [16] | Potency [17] | Potency [18] | Potency [19] | Potency [7] | Potency [8] | Potency [9] | Potency [10] | Potency [20] | Potency [12]

CC(C)[C@H]1CC[C@@H](C)CC1=O
inactive: Potency [1] | Potency [3] | Potency [4] | Potency [14] | Potency [15] | Potency [5] | Potency [6] | Potency [16] | Potency [17] | Potency [18] | Potency [19] | Potency [7] | Potency [8] | Potency [9] | Potency [10] | Potency [11] | Potency [20] | Potency [13]

O=C(O)c1ccc([N+](=O)[O-])cc1
inactive: Potency [1] | Potency [2] | Potency [4] | Potency [14] | Potency [15] | Potency [6] | Potency [16] | Potency [17] | Potency [7] | Potency [8] | Potency [9] | Potency [10] | Potency [11] | Potency [20] | Potency [12]
